Screen size: about 190,000 compounds; about 790 (0.42%) were called active. For the sample, actives were picked, then their nearest neighbours and some compounds at random. A number with no mark means an inactive call.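 Rule for the calls: active = inhibition above a set limit, the median over all tested compounds plus 3 SD (cut at about 9.5% in these data); inconclusive = no clear call, values can overlap the other calls; inactive = the rest.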
The compounds below were run on HMG-CoA reductase (Enterococcus faecalis, mvaE) (assay: class II HMG-CoA reductase enzyme inhibition – biochemical, Enterococcus faecalis, primary screen (AID 1066;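 note: enzyme runs in reverse so mevalonate oxidation gives rising NADPH absorbance; 0% = complete reaction with DMSO and 100% = background rate lacking mevalonate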)). Conditions: purified E. faecalis HMGR, NADPH absorbance 340 nm kinetic; at 10 µM; active compounds read high.
In the case of `CCOc1ccc(NC(=O)N2CCN(CC)CC2)cc1`, the inhibition is reported as -2.53%.
`Cc1ccc(CN2CCN(Cc3cccc(C)n3)CC2CCO)cc1` (stereo unspecified) gave an inhibition of -2.73%.
In the case of `CCN=C1S/C(=C\c2cc(Br)ccc2OCC(=O)OCC)C(=O)N1CC`, the inhibition is reported as -2.47%.
For `O=C(Oc1cccc(NC2=NS(=O)(=O)c3ccccc32)c1)c1ccncc1`, the inhibition was 13.3% (active).
`N#CC(=C1SC=CS1)c1nc(-c2ccccc2)cs1` was tested, and the inhibition was -4.9%.
Compound `Cc1ccc(Sc2ccncc2S(N)(=O)=O)cc1` has an inhibition of -1.29%.
`COc1ccc(C2C(C#N)=C(N)N(c3ncn[nH]3)C3=C2C(=O)CCC3)cc1` (stereo unspecified) was tested, and the inhibition was 3.99%.
Compound `N/C(=N\OC(=O)COc1ccc([N+](=O)[O-])cc1)c1ccc(Br)cc1` has an inhibition of -0.17%.
For `Cc1cccc(-c2nc3ccccc3c(=O)n2NC(=O)Cc2ccc(Cl)cc2)c1`, the inhibition was 2.94%.
For `Cc1ccc(S(=O)(=O)N2CCOCC2)cc1C(=O)NCc1ccc(F)cc1`, the inhibition was -7.95%.
For `CC(=O)Oc1ccccc1C1=NN(C(C)=O)C(c2ccccc2)C1` (stereo unspecified), the inhibition was -1.75%.
With `O=C(COC(=O)c1ccc(Cl)nc1)NCc1cccs1` the inhibition was -2.01%.
In the case of `CC1CCCCC1NC(=O)COC(=O)Cc1ccc(Br)cc1` (stereo unspecified), the inhibition is reported as -8.55%.
Compound `O=C(Nn1cnc2ccccc2c1=O)c1ccc([N+](=O)[O-])cc1Cl` has an inhibition of -1.28%.
In the case of `O=C1c2ccccc2C(=O)N1CCC(c1ccccc1)c1ccco1` (stereo unspecified), the inhibition is reported as -3.81%.
`COc1cc(/C=C2/C(=O)ON=C2C)ccc1OCc1ccccc1F` gave an inhibition of -4.22%.
For `O=C1c2ccccc2NC(c2ccccn2)N1NS(=O)(=O)c1ccccc1` (stereo unspecified), the inhibition was -5.78%.
`N#C/C(=C1\CCCN1)c1nc(-c2ccccc2)cs1` showed an inhibition of -5.6%.
`CC1CC(=S)Nc2ccccc2N1Cc1ccccc1` (stereo unspecified) gave an inhibition of -4.09%.
With `Cc1cc(C(=O)COC(=O)C2CC2)c(C)n1-c1ccc(F)cc1` the inhibition was 2.01%.
With `CCOC(=O)CNC(=O)CN1C(=O)CCSc2ccccc21` the inhibition was 0.21%.
For `O=C(c1ccccc1)c1ccc(OC(=O)N2CCCC2)cc1`, the inhibition was -3.15%.
Work on `CCOC(=O)CNC(=O)CSc1ccc2nnc(-c3cccnc3)n2n1` yielded an inhibition of -1.15%.
`O=C(COC(=O)c1ccco1)NCc1ccc(Cl)cc1` showed an inhibition of -3.08%.
Compound `COc1ccc(N2C(=O)C(Cc3ccccc3)NC2=S)cc1` (stereo unspecified) has an inhibition of -5.65%.
`CCCCN1C(=O)/C(=C(/C#N)C(N)=O)c2ccccc21` gave an inhibition of -0.52%.
For `CN(C)S(=O)(=O)c1ccc(NC(=O)N2CCOCC2)cc1`, the inhibition was 15.2% (active).
`COC(=O)c1ccccc1NS(=O)(=O)c1ccc2[nH]c(=O)[nH]c2c1` was tested, and the inhibition was -1.55%.
For `CCOC(=O)C1(O)CC(C)=NN1C(=O)c1cccc(Br)c1` (stereo unspecified), the inhibition was 16.5% (active).
`CCOC(=O)Cc1csc(NC(=O)C(C)(C)C)n1` showed an inhibition of 5.04%.
With `Cc1cc(C)c[n+](-c2nc3ccccc3nc2[N-]S(=O)(=O)c2cccs2)c1` the inhibition was -2.15%.
`CC1=NN(C(=O)c2ccc(Br)cc2)C(O)(c2ccccc2)C1` (stereo unspecified) was tested, and the inhibition was 3.11%.
`C/C(CC(=O)Nc1cccc(F)c1)=N\NC(=O)C(=O)NC1CCCCC1` showed an inhibition of -2.25%.
Work on `O=C(O)C1CCCN1S(=O)(=O)c1ccc2c(c1)CCC2` (stereo unspecified) yielded an inhibition of 0.94%.
`CC(=O)N/C(=C/c1ccc(OC(F)F)cc1)C(=O)O` showed an inhibition of 0.04%.
With `COc1ccccc1CC(NC(C)=O)C(=O)NC1CCN(C(=O)Nc2ccccc2Cl)CC1` (stereo unspecified) the inhibition was -1.31%.
For `Oc1cccc2ccc(/C=C/c3ccc(Br)s3)nc12`, the inhibition was 0.35%.
`NC(N)=NCCCc1cn(CC(=O)N2CCNCC2)nn1` was tested, and the inhibition was -8.27%.
With `CC1=NN(C(=O)c2ccccc2Br)C(O)(c2cccnc2)C1` (stereo unspecified) the inhibition was 0.91%.
`CCN(C(=O)COc1cccnc1[N+](=O)[O-])C1CCS(=O)(=O)C1` (stereo unspecified) was tested, and the inhibition was 1.64%.
With `CCOC(=O)C1CCCN(C(=O)c2cccc(S(=O)(=O)N3CCOCC3)c2)C1` (stereo unspecified) the inhibition was 2.45%.
With `Cc1ccc(NC(=O)CN2CCC(C(N)=O)CC2)cc1[N+](=O)[O-]` the inhibition was -7.59%.
`CC(=O)c1ccc(NC(=S)N(Cc2ccccc2)C(C)C2CC2)cc1` (stereo unspecified) was tested, and the inhibition was -4.01%.
For `CCc1cc(CNC(=O)CC2C(=O)NCCN2CC2CCCCC2)on1` (stereo unspecified), the inhibition was 1.73%.
In the case of `CCC(=O)Nc1ccc(Nc2nc(Cl)nc(Nc3ccc(NC(=O)CC)cc3)n2)cc1`, the inhibition is reported as -2.77%.
`CCOC(=O)C1CCN(S(=O)(=O)c2cc(F)ccc2OC)CC1` gave an inhibition of -2.34%.
`Cc1[nH]c2ccccc2c1/C=C(/C#N)C(=O)NC(C)C` showed an inhibition of -0.57%.
For `COc1cc(/C=C2/C(=O)ON=C2C)ccc1OCc1cccc(F)c1`, the inhibition was 15.9% (active).
Work on `CCOC(=O)c1sc(NC(=O)c2cc(S(=O)(=O)N3CCOCC3)ccc2C)nc1C` yielded an inhibition of -0.38%.
Compound `CSc1ccccc1NC(=O)CN(C)CC(=O)Nc1cccc(Br)c1` has an inhibition of 3.22%.
In the case of `CCC(=O)Nc1sc(C(=O)Nc2ccccc2)c(C)c1C(=O)OC`, the inhibition is reported as 13% (active).
`Cc1ccc(NC(=S)NCCN2CCOCC2)cc1` gave an inhibition of -1.8%.
With `CCOC(=O)C1CCN(C(=O)/C=C/c2cc(OC)c(OC)c(OC)c2)CC1` the inhibition was -1.76%.
`Cc1cc(C)c2nc(-c3cccnc3)cc(C(=O)Nc3ccc(S(=O)(=O)Nc4onc(C)c4C)cc3)c2c1` gave an inhibition of -2.12%.
Work on `CCOC(=O)c1[nH]cnc1C(=O)Nc1ccccc1C` yielded an inhibition of -0.64%.
Compound `COc1ccc(NC(=O)c2ccccc2CC[N+](=O)[O-])cc1` has an inhibition of -3.38%.
For `C/C(=N\OCC(=O)Nc1ccc(Br)cc1)c1cccs1`, the inhibition was -3.94%.
`CC(C)OC(=O)CN1C(=O)c2ccccc2C1=O` showed an inhibition of 0.65%.
In the case of `CC(=O)N1CCN(S(=O)(=O)c2ccc(C)c([N+](=O)[O-])c2)C1C(C)C` (stereo unspecified), the inhibition is reported as 15.5% (active).
For `Cc1onc(C(=O)NN)c1C(=O)N1CCN(C(c2ccccc2)c2ccccc2)CC1`, the inhibition was -0.47%.
`N#CC(=C1CCCC1)c1nc(-c2ccc(Cl)cc2)cs1` was tested, and the inhibition was 25.7% (active).
Work on `COc1cc(NC(=O)N2CCOCC2)cc(OC)c1` yielded an inhibition of -5.26%.
`COc1ccccc1C(=O)NNC(=O)c1ccc(NC(=O)c2ccccc2)cc1` was tested, and the inhibition was 15.3% (active).
In the case of `S=c1[nH]ccn1-c1ccc(Cl)cc1`, the inhibition is reported as -3.58%.
Work on `O=C(Cn1cnc([N+](=O)[O-])n1)NCCc1ccccc1` yielded an inhibition of 3.82%.
Compound `Cc1ccc(N2C(=O)C3CC3C2=O)cc1` (stereo unspecified) has an inhibition of -5.05%.
`C=CCN(CC=C)CCOc1ccccc1[N+](=O)[O-]` was tested, and the inhibition was -2.7%.
Compound `Cc1ccc(C(=O)NCC(=O)O)s1` has an inhibition of -1%.
Compound `CCOC(=O)Cc1csc(NC(=O)CSc2ccc(Br)cc2)n1` has an inhibition of 5.27%.
In the case of `CC1(C)CCc2nc(SCc3ccccc3)c(C#N)cc2C1`, the inhibition is reported as 13.3% (active).
`CCOc1ccc(NC(=O)CN2CCN(CC(=O)Nc3ccc(OC)cc3)CC2)cc1` was tested, and the inhibition was 11.1% (active).
Work on `N/C(Cc1ccc([N+](=O)[O-])cc1)=N\OC(=O)C1CCCCC1` yielded an inhibition of 5.63%.
Work on `CCCC(=O)Nc1cccc(NC(=S)NC(=O)C(C)Oc2ccc(Cl)cc2Cl)c1` (stereo unspecified) yielded an inhibition of -6.26%.
`CCn1c(/C=C/c2ccc([N+](=O)[O-])o2)nc2ccccc2c1=O` was tested, and the inhibition was -2.94%.
With `NNC(=O)C1CC(O)CN1S(=O)(=O)c1ccc(Cl)cc1` (stereo unspecified) the inhibition was -8.75%.
In the case of `O=C1c2ccccc2C(=O)N1CCC(O)C[N+](=O)[O-]` (stereo unspecified), the inhibition is reported as 14.4% (active).
With `COC(=O)C(=Nc1ccccc1)/C(C(=O)C(=O)N(C)c1ccccc1)=C(\O)c1ccc(Cl)cc1` the inhibition was 12.8% (active).
In the case of `Cc1cccc(OCC(=O)Nc2ccccc2F)c1`, the inhibition is reported as -6.74%.
In the case of `O=C(CCN1C(=O)c2ccccc2C1=O)NNC(=O)c1ccc(Cl)cc1Cl`, the inhibition is reported as -5.06%.
With `CN(CC(=O)Nc1ccccc1[N+](=O)[O-])Cc1ccc(Br)cc1` the inhibition was -2.46%.
Compound `CCc1ccc(NC(=O)Nc2ccncc2)cc1` has an inhibition of -0.38%.
In the case of `CSCCC(Nc1ccc(S(=O)(=O)N2CCOCC2)cc1[N+](=O)[O-])C(=O)OCC(=O)N(C(C)C)C(C)C` (stereo unspecified), the inhibition is reported as -4.18%.
`CN1CCN(C(CNS(=O)(=O)c2cccs2)c2cccnc2)CC1` (stereo unspecified) showed an inhibition of -4.32%.
Compound `COc1cccc(Cn2cnc3c([N+](=O)[O-])c(C)c(C)cc32)c1` has an inhibition of -3.58%.
For `O=C(Cc1ccc([N+](=O)[O-])cc1)N/N=C/c1ccco1`, the inhibition was 3.38%.
For `COC(=O)/C(NC(C)=O)=C(\C)c1ccc(Cl)cc1`, the inhibition was -0.22%.
Work on `CC1(C)OC(=O)C(=CNC(CO)C(=O)O)C(=O)O1` (stereo unspecified) yielded an inhibition of -0.06%.
`CCOc1cc(-c2cc(-c3ccc(OC)cc3)nc(N)c2C#N)ccc1O` was tested, and the inhibition was -5.02%.
`Cc1ccc(Cl)c(NC(=O)CN(C)CC(=O)Nc2ccc(F)c(F)c2F)c1Cl` was tested, and the inhibition was -3.18%.
For `Cc1ccc2c(c1)C1CN(C)CCC1N2S(=O)(=O)c1ccc(Oc2ccc([N+](=O)[O-])cc2)cc1` (stereo unspecified), the inhibition was -1.37%.
`Cc1cccc(-c2ncc(CN3CCC(CO)(CCCc4ccccc4)CC3)cn2)c1` was tested, and the inhibition was 3.07%.
`O=C(CCN1c2ccccc2Sc2ccccc21)Nc1ccccc1` was tested, and the inhibition was -1.11%.
`CN(CC(=O)Nc1ccccc1F)CC(=O)Nc1ccccc1Br` was tested, and the inhibition was 9.9% (active).
For `CCOC(=O)c1c(NC(=O)c2cccs2)sc(C)c1C`, the inhibition was 0.72%.
With `C/C(=N/NC(=O)c1ccc(NC(=O)c2ccc(F)cc2)cc1)c1ccccc1` the inhibition was -3.05%.
`O=C1Nc2ccc([N+](=O)[O-])cc2C1=Nc1cccc(CO)c1` showed an inhibition of -7.75%.

Reference: PubChem BioAssay AID1066 (SRMLSC, 2008)
